Bioassay records deposited in PubChem by National Center for Advancing Translational Sciences (NCATS).
Shown are actives, neighbours in structure and some others; about 1.2% of the full set was active somewhere.
ERG Ets-DNA blk – inhibitors of human ERG Ets domain-DNA interaction | P11308 | fluorescence polarization, His-ERG Ets domain / labelled DNA | Potency, µM (titrated, usually from 76.9 µM), inactives show at the highest dose FP activity, negative = inhibition, usual class: inhibitors | 370,000 compounds, 0.028% hits | AID 624246; active = well fitted inhibition curve with a large enough effect in the polarisation, with a control signal flat; inconclusive = small, poorly fitted or top-dose-only effect, or effect the other way, or a change in a side signal; inactive = no such curve, though single readings can be large or run the other way; the % refers to the polarisation;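 note: polarization taken with two DNA probes labelled with fluorescein and Texas red; % of control where 0% means no effect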
Target sequence (P11308 whole entry, looked up, the tested form may be a part): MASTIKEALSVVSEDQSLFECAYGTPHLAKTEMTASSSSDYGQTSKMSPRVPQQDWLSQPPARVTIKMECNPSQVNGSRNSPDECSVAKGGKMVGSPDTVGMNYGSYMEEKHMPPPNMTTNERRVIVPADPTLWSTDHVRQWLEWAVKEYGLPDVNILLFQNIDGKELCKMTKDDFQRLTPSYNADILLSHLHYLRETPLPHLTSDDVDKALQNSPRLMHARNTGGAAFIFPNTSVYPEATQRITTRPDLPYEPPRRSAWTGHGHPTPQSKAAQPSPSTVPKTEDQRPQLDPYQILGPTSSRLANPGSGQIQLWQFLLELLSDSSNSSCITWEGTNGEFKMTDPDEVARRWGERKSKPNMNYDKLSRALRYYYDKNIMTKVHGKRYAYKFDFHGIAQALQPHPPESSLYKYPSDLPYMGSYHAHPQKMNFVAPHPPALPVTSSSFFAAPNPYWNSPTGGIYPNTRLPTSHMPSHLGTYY
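His-tagged ERG Ets domain (1 uM in the protein solution; 300mM KCl, 50mM Tris-HCl, 1mM EDTA, 1mM DTT, pH 7.5) received compound, then a probe mix of 5 nM fluorescein-DNA and 100nM Texas-615-DNA. Fluorescence polarization was read for both dyes.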
Mito fusion act – blocks mitochondrial division or promotes mitochondrial fusion; S. cerevisiae fusion-defective mutant growth rescue, CellTiterGlo 48 h; Potency, µM (doses to about 46.1 µM), for the others: at the top dose growth rescue (activation), hits mostly activators; AID 485298; 320,000 compounds, 0.23% hits; note: % of control where 0% means no effect; nearly all actives have a fitted effect of over 45% in size
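Growth-rescue viability read-out: after 48 h at the non-permissive 37C in glycerol/ethanol YPEG, yeast mitochondrial fusion mutants are measured by CellTiterGlo luminescence; compounds (23 nl pinned per well) restoring growth score as division inhibitors or fusion activators.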
BRCA1 expr act – increases BRCA1 expression. 380,000 compounds, 1.1% hits. Potency, µM (top dose mostly 46.1 µM), for inactives: at the highest dose activation, most hits filed as activators. MCF7-BRCA1-FFLuc reporter, luminescence, 48 h; response scale: scaled: vehicle 0%, 10 µM genistein 100%; note: nearly all actives have a fitted effect of over 80% in size
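MCF7-BRCA1-FFLuc cells, 2000/well in phenol-red-free MEM, attached 2 h then treated 48 h at 37 C. Luciferase luminescence read 15 min after reagent; normalized to genistein maximum activation (10microM) and DMSO, concentration-response fitted.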
B2AR arrestin – agonists driving beta-arrestin recruitment to human beta2-adrenergic receptor. Potency, µM (titrated, usually from 46.1 µM), inactives show at the highest dose activation, actives largely listed as activators. P07550. AID 492947. 330,000 compounds, 0.02% hits. beta-arrestin recruitment to beta2AR, cell-based reporter;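 note: 0% = DMSO controls and full agonism = EC100 isoproterenol or metaproterenol; nearly all actives have a fitted effect of over 65% in size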
* = called active by the depositor. Unless noted, calls come from the whole dose curve; as a rule, active = well fitted curve in the direction sought with a large enough effect; inconclusive = small, poorly fitted or top-dose-only effect, or another doubt; inactive = no such curve, though single readings can be large; an effect the other way counts as inactive or inconclusive. Potency is the fitted concentration of half-maximal effect.

How did CCC(Oc1ccccc1F)C(=O)N1CCC(c2nc3ccccc3s2)CC1 (stereo not drawn) do in these assays?
ERG Ets-DNA blk: 7.9%

Results for Cc1cc(NC(=O)c2cc(C3CC3)on2)no1 ?
ERG Ets-DNA blk: 7.6%; Mito fusion act: -2.6%; BRCA1 expr act: 6.31µM*; B2AR arrestin: -0.3%

How did Cc1ccc(-c2onc(C)c2C)cc1S(=O)(=O)N1CCC(C)CC1 do in these assays?
ERG Ets-DNA blk: 1.9%

Results for COc1ccc(-c2nn(C)c3sc(C(=O)N4CCN(c5cccc(C)c5C)CC4)cc23)cc1OC ?
ERG Ets-DNA blk: -0.4%

How did O=C(Nc1ccccc1)c1ccc(-c2ccc(Br)cc2)o1 do in these assays?
ERG Ets-DNA blk: 5.1%; Mito fusion act: 15.8µM*; BRCA1 expr act: 44.8%; B2AR arrestin: 0.4%

Results for CCOc1ccc2nc(SCC(=O)N(C)C)[nH]c2c1 ?
ERG Ets-DNA blk: -12.5%; Mito fusion act: -1.4%; BRCA1 expr act: 10µM*; B2AR arrestin: -0.2%

Results for O=C(CSc1nnc(-c2ccccc2)o1)N1CCCCC1 ?
ERG Ets-DNA blk: -3.3%; Mito fusion act: 1.8%; BRCA1 expr act: 3.16µM*; B2AR arrestin: 0.3%

What do the screens show for `COc1cc(-c2noc(-c3ccc(NCCc4ccccc4)c([N+](=O)[O-])c3)n2)cc(OC)c1OC`?
ERG Ets-DNA blk: 1.3%; BRCA1 expr act: 21.1%

What do the screens show for `Cc1ccc(NC(=O)Cn2cc(S(=O)(=O)c3ccc(C)cc3)c(=O)c3cc4c(cc32)OCO4)cc1`?
ERG Ets-DNA blk: 1.1%; BRCA1 expr act: -3.4%

How did Cc1cc(Nc2cc(F)ccc2C)nc(-n2nc(C)cc2C)n1 do in these assays?
ERG Ets-DNA blk: 8.1%

How did COc1ccc(C2C=C(c3ccccc3)Nc3nc(NC(=O)/C=C/c4ccc(Cl)cc4)nn32)cc1 (stereo not drawn) do in these assays?
ERG Ets-DNA blk: -2.5%

Results for COc1ccc(CNC(=O)C(=O)NCC(c2ccco2)S(=O)(=O)c2ccc(Cl)cc2)cc1 (stereo not drawn) ?
ERG Ets-DNA blk: -2.2%

How did Cc1cccc(Cc2nnc(CCC(=O)N(C)CCc3ccccc3)o2)c1 do in these assays?
ERG Ets-DNA blk: 8.8%; Mito fusion act: 6.8%; BRCA1 expr act: 3.55µM*; B2AR arrestin: 2.2%

Results for O=S(=O)(c1ccc(Cl)cc1)c1nc(-c2cccc(Br)c2)oc1NCc1ccccc1 ?
ERG Ets-DNA blk: 5.6%

Results for CCOC(=O)c1ccc(Nc2ncnc3nc[nH]c23)cc1 ?
ERG Ets-DNA blk: -2.8%; Mito fusion act: -0.9%; BRCA1 expr act: 6.31µM*; B2AR arrestin: -0.5%

Results for O=C1Cc2ccccc2Sc2ccc(O)cc21 ?
ERG Ets-DNA blk: -3.1%; Mito fusion act: 14.1µM*; BRCA1 expr act: -0.7%; B2AR arrestin: -0.7%

Results for CC(=Nc1ccc(O)cc1)c1sc2ccccc2c1O ?
ERG Ets-DNA blk: -4.6%; Mito fusion act: -1.7%; BRCA1 expr act: -1.1%; B2AR arrestin: 0.2%

Results for COc1ccc(NC(=O)c2ccc(=O)oc2)cc1 ?
Mito fusion act: -3.8%; BRCA1 expr act: 25.9%; B2AR arrestin: -0.1%

Results for COC(=O)c1c(-c2ccc(S(C)(=O)=O)cc2)sc2cc(OC)ccc12 ?
ERG Ets-DNA blk: 13.6%; BRCA1 expr act: 6.31µM*; B2AR arrestin: -0.1%

What do the screens show for `CCOc1ccc(C(=S)NC2CCCCC2)cc1`?
ERG Ets-DNA blk: -9.4%; Mito fusion act: -2.4%; BRCA1 expr act: 10µM*; B2AR arrestin: 4.3%

How did COc1ccc(C(=O)Nc2ccc(C(F)(F)F)n(C)c2=O)cc1 do in these assays?
ERG Ets-DNA blk: 2.6%; Mito fusion act: 9.4%; BRCA1 expr act: 11.2µM*; B2AR arrestin: -0.6%

What do the screens show for `Cc1cc2occ(CC(=O)NCc3cccs3)c2cc1C(C)C`?
ERG Ets-DNA blk: -4.6%; Mito fusion act: 15.8µM*; BRCA1 expr act: -6.6%; B2AR arrestin: -0.2%

What do the screens show for `CCCc1cc(C(=O)NCCc2ccccc2)no1`?
ERG Ets-DNA blk: -0.1%; Mito fusion act: -5.1%; BRCA1 expr act: 3.98µM*; B2AR arrestin: -0.3%

How did O=S(=O)(c1ccc(OC(F)(F)F)cc1)N1CCN(c2nc(-c3cccs3)nc3ccccc23)CC1 do in these assays?
BRCA1 expr act: 0.2%

Results for Cc1ccc(NC(=O)CCc2c(C)nn(-c3ccc(N4CCCCC4)nn3)c2C)cc1 ?
ERG Ets-DNA blk: 8.7%; Mito fusion act: inconclusive; BRCA1 expr act: 3.98µM*; B2AR arrestin: 0.5%

How did C=CCn1cnc2c(NCc3ccccc3)ncnc21 do in these assays?
ERG Ets-DNA blk: -0.5%; Mito fusion act: -6.1%; BRCA1 expr act: 3.98µM*; B2AR arrestin: 3.4%

How did O=[N+]([O-])c1ccc2oc(/C=C/c3ccc(O)cc3)nc2c1 do in these assays?
BRCA1 expr act: 10µM*

Results for CCOc1ccccc1CNC(=O)c1ccc2nc(CCc3ccccc3)oc2c1 ?
ERG Ets-DNA blk: -1.1%

How did O=C(N/N=C/c1ccc(OCc2ccccc2)cc1)c1cc[n+](Cc2ccccc2)cc1 do in these assays?
ERG Ets-DNA blk: -0.6%; Mito fusion act: -3.4%; BRCA1 expr act: 3.55µM*; B2AR arrestin: -0.4%

How did CCOc1ccc(/C=N/Nc2ccccn2)cc1OC do in these assays?
ERG Ets-DNA blk: 13.1%; Mito fusion act: -9.4%; BRCA1 expr act: 11.2µM*; B2AR arrestin: 0.5%

Results for COc1cccc(NC(=O)C(=S)NC2CCCCC2)c1 ?
ERG Ets-DNA blk: -2.8%; Mito fusion act: -3.8%; BRCA1 expr act: inconclusive; B2AR arrestin: -0.3%

What do the screens show for `O=C(COc1ccc(Cl)cc1)Nc1ccc2nc(SCC(=O)N3CCOCC3)sc2c1`?
ERG Ets-DNA blk: -2.9%

How did Cc1ccc(OCCCSc2nc(-c3ccc(C(C)(C)C)cc3)nc3cc(=O)[nH]n23)cc1C do in these assays?
ERG Ets-DNA blk: -2.6%

How did O=C(COc1ccc2c(c1)OCO2)Nc1nccs1 do in these assays?
ERG Ets-DNA blk: 7.0%; Mito fusion act: -21.5%; BRCA1 expr act: 3.16µM*; B2AR arrestin: -0.1%

How did CCCNC(=O)C1CCC(Cn2c(=O)c3sccc3n(CC(=O)Nc3ccccc3C)c2=O)CC1 (stereo not drawn) do in these assays?
ERG Ets-DNA blk: 1.9%

Results for O=C(Nc1ccc(Cl)c(Cl)c1)Nc1ccccc1O ?
ERG Ets-DNA blk: 1.6%; Mito fusion act: -17.7%; BRCA1 expr act: 2.82µM*; B2AR arrestin: -0.3%

How did Nc1nc2ccc(C(=O)Nc3ccccc3)cc2s1 do in these assays?
ERG Ets-DNA blk: 7.8%; Mito fusion act: 6.8%; BRCA1 expr act: 44.1%; B2AR arrestin: -0.8%

What do the screens show for `COc1ccc(C2=NN(c3ccc(C=O)cc3)C(c3ccccc3)C2)cc1` (stereo not drawn)?
ERG Ets-DNA blk: -2.1%; Mito fusion act: inconclusive; BRCA1 expr act: -58.3%; B2AR arrestin: -0.4%

How did C=CCc1cccc(C=Nc2c[nH]c(=O)[nH]c2=O)c1O do in these assays?
ERG Ets-DNA blk: -15.1%; Mito fusion act: 1.1%; BRCA1 expr act: -17.6%; B2AR arrestin: 0.2%
